Source: PubChem BioAssay (NCATS)
Inconclusive results are not listed. Active and inactive are the calls of the source. Calls follow the shape of the dose curve; as a rule, active = well fitted cell-killing curve with a large enough effect; inconclusive = small, poorly fitted or top-dose-only effect, or effect the other way; inactive = flat fitted curve, though single readings scatter.

Columns and labels:
Test in all cases: Primary qHTS to identify gynecologic anti-cancer compounds using libraries of approved drugs and bioactive compounds (AID 1345084); also: nearly all actives have a fitted effect of over 55% in size
C33A = conditions: Gynecologic cancer cell panel viability, ATPlite luminescence, 48 h; series mostly up to 57.5 µM
Procedure, shortened: (§1)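 Cells, 1,000 per well, plated 16 h, then exposed 48 h at 37 C to compounds. Viability by ATPlite luminescence after 15 min at room temperature.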

CAOV3 = conditions: Gynecologic cancer cell panel viability, ATPlite luminescence, 48 h; series mostly up to 57.5 µM
Procedure, shortened: as §1

CASKI = conditions: Gynecologic cancer cell panel viability, ATPlite luminescence, 48 h; series mostly up to 57.5 µM
Procedure, shortened: as §1

Es-2 = conditions: Gynecologic cancer cell panel viability, ATPlite luminescence, 48 h; series mostly up to 57.5 µM
Procedure, shortened: as §1

HeLa = conditions: Gynecologic cancer cell panel viability, ATPlite luminescence, 48 h; series mostly up to 57.5 µM
Procedure, shortened: as §1

Hek293T = conditions: Gynecologic cancer cell panel viability, ATPlite luminescence, 48 h, control line for the selectivity index; series mostly up to 57.5 µM
Procedure, shortened: as §1

JEG-3 = conditions: Gynecologic cancer cell panel viability, ATPlite luminescence, 48 h; series mostly up to 57.5 µM
Procedure, shortened: as §1

OV90 = conditions: Gynecologic cancer cell panel viability, ATPlite luminescence, 48 h; series mostly up to 57.5 µM
Procedure, shortened: as §1

PA-1 = conditions: Gynecologic cancer cell panel viability, ATPlite luminescence, 48 h; series mostly up to 57.5 µM
Procedure, shortened: as §1

SKOV3 = conditions: Gynecologic cancer cell panel viability, ATPlite luminescence, 48 h; series mostly up to 57.5 µM
Procedure, shortened: as §1

Tov-21-G = conditions: Gynecologic cancer cell panel viability, ATPlite luminescence, 48 h; series mostly up to 57.5 µM
Procedure, shortened: as §1

Tov112D = conditions: Gynecologic cancer cell panel viability, ATPlite luminescence, 48 h; series mostly up to 57.5 µM
Procedure, shortened: as §1

Measured: Potency

CC(=O)O[C@@H]1C[C@@H](OC(C)=O)C(C)(C)/C=C/[C@H](C)[C@H](OC(C)=O)[C@@]2(O)C[C@H](C)[C@H](OC(=O)c3ccccc3)[C@@H]2/C=C/1C
inactive: all assays above

CC(=O)c1cc2c(cc1O)OC(C)(C)C=C2
inactive: all assays above

C[C@H]1CC(=O)Nc2cccc(-c3cnn(C(C)(C)C)c3)c2N1
inactive: all assays above

CCOCCn1nc(CC)c2nc(N3CCC(C(=O)O)CC3)nc(Nc3cc(C)ccn3)c21
inactive: all assays above

COC(=O)C1=COC(OC2OC(CO)C(O)C(O)C2O)C2C1C=CC2(O)CO (stereo unspecified)
inactive: all assays above

CC/C=C\CCO[C@@H]1O[C@H](CO)[C@@H](O)[C@H](O)[C@H]1O
inactive: all assays above

C[C@H]1CC[C@@]2(OC1)O[C@H]1CC3C4CC[C@H]5C[C@@H](O)[C@H](O)C[C@]5(C)C4=CC(=O)[C@]3(C)[C@H]1[C@@H]2C (stereo partly specified)
inactive: all assays above

C=C(C)C1Cc2cc(C(=O)OC3OC(CO)C(O)C(O)C3O)ccc2O1 (stereo unspecified)
inactive: all assays above

C=C1CCCC2(C)CC3(OC)OC(=O)C(C)=C3CC12 (stereo unspecified)
inactive: all assays above

C/C1=C\[C@H]2OC(=O)[C@@H](C)[C@@H]2CC/C(C(=O)O)=C/CC1
inactive: all assays above

Cc1c2cc(c(C(=O)O)c1C)OC1OC(C(O)C(O)C1O)C(O)C(O)C1OC(O2)C(O)C(O)C1O (stereo unspecified)
inactive: all assays above

COc1ccc(C(O)C(C)OC2OC(CO)C(O)C(O)C2O)cc1 (stereo unspecified)
inactive: all assays above

COC(=O)C12C(=O)C(C)=C(O)C1(C)C(C)=CC1C3(CO)CCC(O)C(C)(C)C3CCC12C (stereo unspecified)
inactive: all assays above
